Data published in the supplement of paper PMC10849652.
Of roughly 8,800 targets only a part is listed; those with a hit were picked by preference. About 0.5% of all pairs of compound and target were hits.

Assays:
Test in all cases: log2 fold change, soluble protein after heating vs DMSO (PISA); higher = thermal stabilisation; K562 lysate, 10 uM; active = over 0.2 and 3.5 SD of the protein, either way, in both replicates (recomputed)
vemurafenib = compound: CCCS(=O)(=O)Nc1ccc(F)c(C(=O)c2c[nH]c3ncc(-c4ccc(Cl)cc4)cc23)c1F [vemurafenib]
In short: (§1)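 Log-two fold change in thermal stability relative to solvent controls is reported from duplicates. For each sample, crude K562 extract from dounce-homogenised pellets in PBS pH 7.4 with 1 mM MgCl2, at 1 mg/mL protein, was treated with 10 μM compound for 30 min. Aliquots heated for 3 min across 48°C-58°C were pooled, brought to 0.5% NP-40 at 4°C and cleared at 21,000xg for 90 min. The supernatant was quantified by TMTpro 16plex LC-MS/MS with channel sums equalised.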

[1] = compound: CCCS(=O)(=O)Nc1ccc(F)c(C(=O)c2c[nH]c3ncc(Cl)cc23)c1F
In short: as §1

barasertib = compound: CCN(CCCOc1ccc2c(Nc3cc(CC(=O)Nc4cccc(F)c4)[nH]n3)ncnc2c1)CCOP(=O)(O)O [barasertib]
In short: as §1

[2] = compound: CC[C@@H]1C(=O)N(C)c2cnc(Nc3ccc(C(=O)NC4CCN(C)CC4)cc3OC)nc2N1C1CCCC1
In short: as §1

volasertib = compound: CC[C@@H]1C(=O)N(C)c2cnc(Nc3ccc(C(=O)N[C@H]4CC[C@H](N5CCN(CC6CC6)CC5)CC4)cc3OC)nc2N1C(C)C [volasertib]
In short: as §1

[3] = compound: CCn1c(C(=O)N(C2CC2)C2CC2)cc2c3c(ncn3C)c(Nc3cc(C)n(C)n3)nc21
In short: as §1

[4] = compound: CCn1cc(-c2ccnc3[nH]c(-c4cccc(CN(C)C)c4)cc23)c(-c2ccc(NC(=O)N(C)C)cc2)n1
In short: as §1

[5] = compound: CN1CCC(CNc2ccc3ncc(-c4cccc(OC(F)(F)F)c4)n3n2)CC1
In short: as §1

saracatinib = compound: CN1CCN(CCOc2cc(OC3CCOCC3)c3c(Nc4c(Cl)ccc5c4OCO5)ncnc3c2)CC1 [saracatinib]
In short: as §1

sotrastaurin = compound: CN1CCN(c2nc(C3=C(c4c[nH]c5ccccc45)C(=O)NC3=O)c3ccccc3n2)CC1 [sotrastaurin]
In short: as §1

alvocidib = compound: CN1CC[C@H](c2c(O)cc(O)c3c(=O)cc(-c4ccccc4Cl)oc23)[C@H](O)C1 [alvocidib]
In short: as §1

Tubastatin A = compound: CN1CCc2c(c3ccccc3n2Cc2ccc(C(=O)NO)cc2)C1 [Tubastatin A]
In short: as §1

[6] = compound: CNC(=O)C1=CC=CC=C1NC2=NC(=NC=C2Cl)NC3=C(C=C(C=C3)N4CCOCC4)OC
In short: as §1

defactinib = compound: CNC(=O)c1ccc(Nc2ncc(C(F)(F)F)c(NCc3nccnc3N(C)S(C)(=O)=O)n2)cc1 [defactinib]
In short: as §1

[7] = compound: CNc1nc(-c2ccc3c(N)n[nH]c3c2)cc(N2C[C@@H](C(=O)NC3CCCCC3)CC[C@H]2C)n1
In short: as §1

encorafenib = compound: COC(=O)N[C@@H](C)CNc1nccc(-c2cn(C(C)C)nc2-c2cc(Cl)cc(NS(C)(=O)=O)c2F)n1 [encorafenib]
In short: as §1

[8] = compound: COC(=O)[C@H](CCSC)NC(=O)C1=C(C=C(C=C1)NC[C@H](CS)N)C2=CC=CC=C2
In short: as §1

alisertib = compound: COc1cc(Nc2ncc3c(n2)-c2ccc(Cl)cc2C(c2c(F)cccc2OC)=NC3)ccc1C(=O)O [alisertib]
In short: as §1

[9] = compound: COc1cc2nc(-c3cc(F)ccc3O)nc(N[C@@H]3CNC[C@H]3C(C)(C)O)c2cc1OC
In short: as §1

gefitinib = compound: COc1cc2ncnc(Nc3ccc(F)c(Cl)c3)c2cc1OCCCN1CCOCC1 [gefitinib]
In short: as §1

Measured: log2 fold change

DHRS11 (UniProt Q6UWP2)
UniProt Q6UWP2, sequence (Q6UWP2 whole entry, looked up): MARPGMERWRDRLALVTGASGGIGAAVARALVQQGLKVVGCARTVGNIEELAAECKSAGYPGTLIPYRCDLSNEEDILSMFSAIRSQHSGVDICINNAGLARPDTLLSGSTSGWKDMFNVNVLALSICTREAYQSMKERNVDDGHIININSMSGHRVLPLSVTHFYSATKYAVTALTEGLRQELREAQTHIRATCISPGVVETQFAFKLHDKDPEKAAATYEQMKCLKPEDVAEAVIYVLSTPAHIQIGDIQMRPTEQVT
inactive: vemurafenib 0.015 | [1] 0.007 | barasertib 0 | [2] -0.019 | volasertib -0.026 | [3] 0.023 | [4] -0.03 | [5] 0.025 | saracatinib 0.013 | sotrastaurin 0.004 | alvocidib -0.001 | Tubastatin A -0.083 | [6] 0.055 | defactinib 0.021 | [7] 0.031 | encorafenib 0.024 | [8] 0.109 | alisertib -0.074 | [9] 0.031 | gefitinib -0.022

CYCS (UniProt P99999)
inactive: vemurafenib -0.011 | [1] -0.001 | barasertib -0.01 | [2] 0.061 | volasertib 0.041 | [3] 0.018 | [4] -0.025 | [5] 0.052 | saracatinib 0.008 | sotrastaurin -0.017 | alvocidib -0.003 | Tubastatin A 0.027 | [6] 0.009 | defactinib 0.04 | [7] 0.018 | encorafenib -0.004 | [8] -0.04 | alisertib -0.019 | [9] -0.002 | gefitinib 0.003

CTPS1 (UniProt P17812)
inactive: vemurafenib -0.008 | [1] 0.016 | barasertib -0.024 | [2] -0.065 | volasertib -0.04 | [3] 0.026 | [4] -0.041 | [5] -0.011 | saracatinib 0.007 | sotrastaurin 0.021 | alvocidib 0.006 | Tubastatin A -0.101 | [6] -0.021 | defactinib 0 | [7] -0.048 | encorafenib 0.016 | [8] 0.038 | alisertib -0.019 | [9] -0.001 | gefitinib -0.015

CKM (UniProt P06732)
inactive: vemurafenib 0.072 | [1] -0.018 | barasertib -0.018 | [2] 0.086 | volasertib -0.084 | [3] -0.039 | [5] 0.17 | saracatinib -0.014 | sotrastaurin 0.086 | alvocidib -0.126 | Tubastatin A -0.091 | [6] -0.049 | defactinib -0.033 | [7] -0.037 | encorafenib 0.016 | [8] 0.026 | alisertib -0.015 | [9] 0.031 | gefitinib -0.065
active: [4] -0.574

DLG3 isoform 2 (UniProt Q92796)
inactive: vemurafenib 0.109 | [1] 0.005 | barasertib 0.047 | [2] -0.128 | volasertib -0.006 | [3] -0.057 | [4] -0.14 | [5] 0.038 | saracatinib 0.004 | sotrastaurin 0.043 | alvocidib -0.136 | Tubastatin A 0 | [6] -0.026 | defactinib 0.053 | [7] -0.01 | encorafenib -0.089 | [8] -0.082 | alisertib 0.069 | [9] -0.055 | gefitinib -0.131

CMBL (UniProt Q96DG6)
UniProt Q96DG6, sequence (Q96DG6 whole entry, looked up): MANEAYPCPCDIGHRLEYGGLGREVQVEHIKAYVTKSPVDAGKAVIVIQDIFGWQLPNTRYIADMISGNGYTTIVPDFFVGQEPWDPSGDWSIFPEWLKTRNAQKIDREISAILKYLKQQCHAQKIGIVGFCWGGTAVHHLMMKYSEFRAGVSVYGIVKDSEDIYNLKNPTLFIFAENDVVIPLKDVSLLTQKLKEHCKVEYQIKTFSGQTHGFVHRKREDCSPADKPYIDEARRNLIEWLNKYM
inactive: vemurafenib -0.053 | [1] -0.027 | barasertib -0.026 | [2] 0.081 | volasertib 0.183 | [3] 0.004 | [4] -0.174 | [5] 0.129 | saracatinib -0.016 | sotrastaurin -0.015 | alvocidib 0.006 | Tubastatin A 0.001 | [6] -0.012 | defactinib -0.051 | [7] 0.013 | encorafenib -0.051 | [8] -0.009 | alisertib 0.001 | [9] 0.038 | gefitinib 0.03

CIC (UniProt I3L2J0)
inactive: vemurafenib -0.077 | [1] -0.043 | [2] -0.057 | volasertib -0.032 | [3] 0.001 | [4] -0.05 | [5] -0.004 | saracatinib 0.021 | sotrastaurin -0.016 | alvocidib 0.005 | Tubastatin A -0.03 | [6] 0.072 | defactinib 0.041 | [7] 0.035 | encorafenib -0.002 | [8] 0.052 | alisertib -0.027 | [9] 0.158 | gefitinib -0.098
active: barasertib 0.4

DICER1 (UniProt Q9UPY3)
UniProt Q9UPY3, sequence (Q9UPY3 whole entry, looked up): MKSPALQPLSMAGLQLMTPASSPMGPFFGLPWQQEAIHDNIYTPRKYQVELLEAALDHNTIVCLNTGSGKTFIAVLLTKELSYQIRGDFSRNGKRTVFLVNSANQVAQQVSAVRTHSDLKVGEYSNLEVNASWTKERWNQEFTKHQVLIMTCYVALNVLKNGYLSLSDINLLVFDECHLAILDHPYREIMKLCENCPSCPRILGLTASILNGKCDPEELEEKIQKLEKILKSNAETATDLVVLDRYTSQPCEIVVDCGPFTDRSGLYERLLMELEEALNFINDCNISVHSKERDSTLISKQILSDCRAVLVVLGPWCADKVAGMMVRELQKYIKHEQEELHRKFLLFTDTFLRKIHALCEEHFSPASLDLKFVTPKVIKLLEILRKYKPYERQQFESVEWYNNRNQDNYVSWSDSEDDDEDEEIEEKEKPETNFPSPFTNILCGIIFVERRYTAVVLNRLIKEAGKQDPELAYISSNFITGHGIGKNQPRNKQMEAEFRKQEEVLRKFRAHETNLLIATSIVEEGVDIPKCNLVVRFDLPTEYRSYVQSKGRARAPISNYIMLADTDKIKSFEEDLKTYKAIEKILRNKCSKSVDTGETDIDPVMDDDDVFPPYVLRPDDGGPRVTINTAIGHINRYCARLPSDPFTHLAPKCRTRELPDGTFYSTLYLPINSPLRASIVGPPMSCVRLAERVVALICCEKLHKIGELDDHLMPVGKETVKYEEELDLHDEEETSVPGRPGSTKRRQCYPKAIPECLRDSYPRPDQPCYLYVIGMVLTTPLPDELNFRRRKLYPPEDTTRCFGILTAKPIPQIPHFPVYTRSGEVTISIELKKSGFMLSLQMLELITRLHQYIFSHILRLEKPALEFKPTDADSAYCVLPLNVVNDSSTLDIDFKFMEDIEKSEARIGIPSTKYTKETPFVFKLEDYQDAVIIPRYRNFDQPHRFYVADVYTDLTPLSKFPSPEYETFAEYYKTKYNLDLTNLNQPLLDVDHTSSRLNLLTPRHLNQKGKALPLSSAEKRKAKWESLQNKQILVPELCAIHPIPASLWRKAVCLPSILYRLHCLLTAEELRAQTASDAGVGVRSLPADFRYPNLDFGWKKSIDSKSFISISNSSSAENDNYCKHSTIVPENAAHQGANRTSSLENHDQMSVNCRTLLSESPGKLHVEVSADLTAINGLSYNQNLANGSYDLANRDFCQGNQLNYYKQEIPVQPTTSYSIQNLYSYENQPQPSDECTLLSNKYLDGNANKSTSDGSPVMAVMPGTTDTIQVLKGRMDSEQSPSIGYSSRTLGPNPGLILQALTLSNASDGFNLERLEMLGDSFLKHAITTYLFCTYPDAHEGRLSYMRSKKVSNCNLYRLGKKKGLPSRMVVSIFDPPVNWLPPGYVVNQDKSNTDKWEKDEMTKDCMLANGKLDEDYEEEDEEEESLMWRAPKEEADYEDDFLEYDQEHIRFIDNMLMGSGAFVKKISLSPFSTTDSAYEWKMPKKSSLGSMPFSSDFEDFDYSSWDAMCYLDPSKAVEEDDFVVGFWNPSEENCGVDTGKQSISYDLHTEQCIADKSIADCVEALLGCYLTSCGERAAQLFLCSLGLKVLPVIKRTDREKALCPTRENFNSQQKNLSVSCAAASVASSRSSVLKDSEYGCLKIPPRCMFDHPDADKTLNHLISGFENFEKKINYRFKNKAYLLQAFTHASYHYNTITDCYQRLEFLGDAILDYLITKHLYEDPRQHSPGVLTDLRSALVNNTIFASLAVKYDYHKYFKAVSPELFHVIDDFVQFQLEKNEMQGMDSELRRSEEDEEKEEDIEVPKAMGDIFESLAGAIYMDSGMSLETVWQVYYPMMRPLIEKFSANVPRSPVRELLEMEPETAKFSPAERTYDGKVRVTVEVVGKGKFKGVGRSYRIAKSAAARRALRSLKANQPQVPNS
inactive: vemurafenib -0.002 | [1] 0.05 | barasertib 0.01 | [2] 0.003 | volasertib -0.068 | [3] 0.021 | [4] 0.275 | [5] 0.036 | saracatinib 0.005 | sotrastaurin -0.018 | alvocidib -0.032 | Tubastatin A -0.172 | [6] 0.112 | defactinib 0.046 | [7] -0.003 | encorafenib 0.037 | [8] 0.039 | alisertib 0.012 | [9] -0.022 | gefitinib -0.027

CHEK1 (UniProt O14757)
inactive: vemurafenib -0.02 | [1] 0.006 | barasertib 0.015 | [2] -0.031 | volasertib -0.012 | [3] -0.012 | [4] -0.008 | [5] -0.045 | saracatinib -0.004 | sotrastaurin -0.014 | alvocidib 0.01 | Tubastatin A 0.072 | [6] -0.063 | defactinib -0.021 | [7] -0.002 | encorafenib 0.002 | [8] -0.008 | alisertib 0.008 | [9] -0.178 | gefitinib 0.013

COG4 (UniProt Q9H9E3)
inactive: vemurafenib 0.018 | [1] 0.047 | barasertib 0.085 | [2] -0.048 | volasertib -0.088 | [3] 0.024 | [4] 0.005 | [5] -0.125 | saracatinib 0.055 | sotrastaurin 0.05 | alvocidib 0.028 | Tubastatin A -0.131 | [6] 0.025 | defactinib 0.029 | [7] -0.003 | encorafenib 0.079 | [8] 0.011 | alisertib 0.016 | [9] 0.022 | gefitinib 0.009

CNDP2 (UniProt Q96KP4)
active: [4] -0.343 | [5] 0.278
inactive: vemurafenib 0.01 | [1] 0.023 | barasertib -0.01 | [2] 0.11 | volasertib 0.041 | [3] -0.032 | saracatinib 0.01 | sotrastaurin 0.013 | alvocidib -0.11 | Tubastatin A 0.039 | [6] 0.003 | defactinib 0.005 | [7] 0.1 | encorafenib -0.02 | [8] 0.002 | alisertib -0.031 | [9] 0.047 | gefitinib 0.013

CMIP (UniProt Q8IY22)
inactive: vemurafenib 0.009 | [1] 0.023 | barasertib 0.04 | [2] -0.055 | volasertib -0.057 | [3] 0.043 | [4] -0.043 | [5] -0.054 | saracatinib 0.014 | sotrastaurin 0.017 | alvocidib 0.002 | Tubastatin A -0.161 | [6] 0.001 | defactinib 0.061 | [7] -0.015 | encorafenib 0.078 | [8] 0.025 | alisertib -0.012 | [9] -0.016 | gefitinib 0.007

COG3 (UniProt Q96JB2)
UniProt Q96JB2, sequence (Q96JB2 whole entry, looked up): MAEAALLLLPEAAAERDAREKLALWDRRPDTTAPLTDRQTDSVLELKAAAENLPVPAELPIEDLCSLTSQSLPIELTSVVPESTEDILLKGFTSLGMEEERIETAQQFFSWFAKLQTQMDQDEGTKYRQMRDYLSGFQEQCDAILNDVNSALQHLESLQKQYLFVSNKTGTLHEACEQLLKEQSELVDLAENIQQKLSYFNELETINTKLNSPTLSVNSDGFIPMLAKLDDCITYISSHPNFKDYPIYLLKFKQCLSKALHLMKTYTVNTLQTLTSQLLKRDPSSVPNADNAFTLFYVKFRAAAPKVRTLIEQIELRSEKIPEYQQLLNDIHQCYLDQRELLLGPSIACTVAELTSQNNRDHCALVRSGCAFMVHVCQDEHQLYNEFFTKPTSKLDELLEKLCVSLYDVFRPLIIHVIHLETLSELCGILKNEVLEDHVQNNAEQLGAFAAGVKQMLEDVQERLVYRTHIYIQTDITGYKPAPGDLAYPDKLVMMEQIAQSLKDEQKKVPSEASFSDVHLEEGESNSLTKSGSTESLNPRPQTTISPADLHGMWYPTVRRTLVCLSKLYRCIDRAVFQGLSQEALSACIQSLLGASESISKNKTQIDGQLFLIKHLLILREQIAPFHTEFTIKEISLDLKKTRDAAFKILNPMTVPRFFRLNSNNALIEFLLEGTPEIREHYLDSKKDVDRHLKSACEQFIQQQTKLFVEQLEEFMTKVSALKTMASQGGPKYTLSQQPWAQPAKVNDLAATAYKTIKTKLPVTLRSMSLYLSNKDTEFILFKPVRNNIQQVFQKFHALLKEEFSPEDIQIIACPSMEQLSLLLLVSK
inactive: vemurafenib 0.004 | [1] 0.012 | barasertib 0.041 | [2] -0.056 | volasertib -0.071 | [3] 0.042 | [4] -0.038 | [5] 0.012 | saracatinib 0.046 | sotrastaurin 0.008 | alvocidib -0.023 | Tubastatin A -0.09 | [6] 0.042 | defactinib -0.016 | [7] -0.041 | encorafenib -0.013 | [8] -0.045 | alisertib 0.032 | [9] -0.018 | gefitinib -0.026

CPT1A (UniProt P50416)
UniProt P50416, sequence (P50416 whole entry, looked up): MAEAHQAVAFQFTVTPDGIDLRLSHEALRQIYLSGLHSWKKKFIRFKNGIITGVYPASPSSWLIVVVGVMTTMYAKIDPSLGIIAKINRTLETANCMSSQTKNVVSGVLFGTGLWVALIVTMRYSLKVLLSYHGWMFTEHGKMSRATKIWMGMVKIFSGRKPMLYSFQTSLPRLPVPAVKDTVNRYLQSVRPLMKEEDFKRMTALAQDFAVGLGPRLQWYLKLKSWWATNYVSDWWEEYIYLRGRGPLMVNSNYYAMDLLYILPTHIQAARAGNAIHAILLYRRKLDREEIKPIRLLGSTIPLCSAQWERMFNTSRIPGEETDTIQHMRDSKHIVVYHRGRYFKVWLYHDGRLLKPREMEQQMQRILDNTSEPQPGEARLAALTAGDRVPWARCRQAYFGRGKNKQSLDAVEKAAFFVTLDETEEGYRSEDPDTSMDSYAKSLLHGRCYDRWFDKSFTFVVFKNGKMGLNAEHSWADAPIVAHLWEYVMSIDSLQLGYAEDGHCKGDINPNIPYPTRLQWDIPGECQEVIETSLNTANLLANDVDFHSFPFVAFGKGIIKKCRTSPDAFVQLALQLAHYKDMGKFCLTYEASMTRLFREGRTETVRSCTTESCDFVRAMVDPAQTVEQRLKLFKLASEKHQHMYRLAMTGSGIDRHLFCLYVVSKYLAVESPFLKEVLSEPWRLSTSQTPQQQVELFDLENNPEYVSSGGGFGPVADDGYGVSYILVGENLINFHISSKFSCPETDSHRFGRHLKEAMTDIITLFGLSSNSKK
inactive: vemurafenib 0.024 | [1] 0.035 | barasertib 0.048 | [2] 0.038 | volasertib 0.032 | [3] -0.018 | [4] 0 | [5] -0.137 | saracatinib -0.004 | sotrastaurin -0.014 | Tubastatin A 0.261 | [6] 0.004 | defactinib -0.053 | [7] 0.113 | encorafenib 0.036 | [8] 0.078 | alisertib -0.014 | [9] -0.051 | gefitinib 0.031
active: alvocidib 0.407

CTNND1 isoform 3 (UniProt O60716)
UniProt O60716, sequence (O60716 whole entry, looked up): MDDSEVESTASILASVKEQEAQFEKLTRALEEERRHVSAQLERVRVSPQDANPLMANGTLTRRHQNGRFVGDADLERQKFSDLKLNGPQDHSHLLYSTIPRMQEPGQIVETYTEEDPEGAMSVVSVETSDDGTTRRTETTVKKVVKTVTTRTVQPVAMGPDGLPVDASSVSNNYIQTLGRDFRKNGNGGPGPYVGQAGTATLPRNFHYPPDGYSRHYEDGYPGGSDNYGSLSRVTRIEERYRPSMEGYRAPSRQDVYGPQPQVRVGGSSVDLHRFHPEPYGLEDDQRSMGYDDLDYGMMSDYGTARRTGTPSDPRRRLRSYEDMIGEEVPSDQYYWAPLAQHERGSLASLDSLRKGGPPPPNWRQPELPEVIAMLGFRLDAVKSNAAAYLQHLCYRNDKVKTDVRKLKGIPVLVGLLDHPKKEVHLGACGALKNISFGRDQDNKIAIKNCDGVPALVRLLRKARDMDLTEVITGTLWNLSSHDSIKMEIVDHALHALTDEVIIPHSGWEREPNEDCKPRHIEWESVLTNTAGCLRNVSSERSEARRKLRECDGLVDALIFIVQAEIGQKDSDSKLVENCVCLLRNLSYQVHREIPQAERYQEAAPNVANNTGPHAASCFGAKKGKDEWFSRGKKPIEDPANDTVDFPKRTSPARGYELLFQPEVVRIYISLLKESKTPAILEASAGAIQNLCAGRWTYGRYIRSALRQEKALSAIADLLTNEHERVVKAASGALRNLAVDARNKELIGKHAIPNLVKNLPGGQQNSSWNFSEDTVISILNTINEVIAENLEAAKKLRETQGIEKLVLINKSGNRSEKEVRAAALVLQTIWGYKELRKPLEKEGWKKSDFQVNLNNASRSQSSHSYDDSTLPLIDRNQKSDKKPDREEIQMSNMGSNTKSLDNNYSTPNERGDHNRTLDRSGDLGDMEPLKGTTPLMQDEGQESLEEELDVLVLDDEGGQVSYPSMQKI
inactive: vemurafenib 0.06 | [1] 0.037 | barasertib 0.036 | [2] -0.034 | volasertib -0.098 | [3] 0.073 | [4] -0.032 | [5] 0.004 | saracatinib -0.012 | sotrastaurin 0.024 | alvocidib -0.02 | Tubastatin A -0.159 | [6] 0.019 | defactinib 0.045 | [7] -0.04 | encorafenib 0.013 | [8] 0.174 | alisertib 0.026 | [9] 0.006 | gefitinib -0.023

DLGAP5 (UniProt Q15398)
inactive: vemurafenib 0.01 | [1] 0.009 | barasertib 0.007 | [2] -0.018 | volasertib -0.013 | [3] 0 | [4] -0.024 | [5] 0.019 | saracatinib 0.013 | sotrastaurin -0.004 | alvocidib -0.007 | Tubastatin A -0.021 | [6] 0.01 | defactinib 0.004 | [7] -0.004 | encorafenib 0.024 | [8] 0 | alisertib -0.016 | [9] -0.02 | gefitinib -0.001
